# According to ChEMBL document CHEMBL3988442, “University of Dundee, Small-Polar-MMV Screening Library” (2021):
# For some of these results: Potency and affinity values are given separately.
# How the values were obtained:
# Set-up in all cases: scale not given: direction of the effect not stated beside the values
# [1] = biological target: Protein translocase subunit SecA (Escherichia coli (strain K12)) (UniProt P10408); test: Assay to Identify E. coli SecA ATPase Inhibitors; type: functional; conditions: 30 µM
# Protein translocase subunit SecA (Escherichia coli (strain K12)), sequence (P10408 whole entry): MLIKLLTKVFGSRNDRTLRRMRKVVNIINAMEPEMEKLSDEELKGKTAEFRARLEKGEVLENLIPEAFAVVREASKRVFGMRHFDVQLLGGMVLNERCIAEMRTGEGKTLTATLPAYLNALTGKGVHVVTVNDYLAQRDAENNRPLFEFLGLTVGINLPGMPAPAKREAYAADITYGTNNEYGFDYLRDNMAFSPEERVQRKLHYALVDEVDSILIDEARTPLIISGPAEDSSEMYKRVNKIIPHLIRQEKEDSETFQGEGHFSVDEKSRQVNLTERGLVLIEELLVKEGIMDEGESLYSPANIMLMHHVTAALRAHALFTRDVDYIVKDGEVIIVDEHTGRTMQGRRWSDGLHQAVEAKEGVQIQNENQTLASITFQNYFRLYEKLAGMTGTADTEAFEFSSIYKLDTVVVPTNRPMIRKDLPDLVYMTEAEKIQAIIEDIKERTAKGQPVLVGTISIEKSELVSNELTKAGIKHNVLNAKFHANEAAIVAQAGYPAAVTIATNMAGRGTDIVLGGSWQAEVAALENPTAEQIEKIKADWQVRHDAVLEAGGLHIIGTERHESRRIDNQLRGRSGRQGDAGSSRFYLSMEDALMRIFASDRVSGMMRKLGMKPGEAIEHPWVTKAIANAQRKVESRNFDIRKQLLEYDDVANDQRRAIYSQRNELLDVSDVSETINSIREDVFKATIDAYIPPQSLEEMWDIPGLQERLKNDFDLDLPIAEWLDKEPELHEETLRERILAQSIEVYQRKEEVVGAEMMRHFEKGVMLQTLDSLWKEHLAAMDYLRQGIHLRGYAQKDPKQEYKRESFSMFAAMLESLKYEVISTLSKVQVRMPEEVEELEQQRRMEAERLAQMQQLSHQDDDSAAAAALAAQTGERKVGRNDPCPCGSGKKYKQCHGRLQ
# [2] = biological target: T1, Ubiquitin-activating enzyme e1, putative (Leishmania donovani (strain BPK282A1)) (UniProt E9BSI1); test: Leishmania donovani Ubiquitin Activating Enzyme (LdE1); type: functional; conditions: 30 µM
# T1 sequence (whole entry): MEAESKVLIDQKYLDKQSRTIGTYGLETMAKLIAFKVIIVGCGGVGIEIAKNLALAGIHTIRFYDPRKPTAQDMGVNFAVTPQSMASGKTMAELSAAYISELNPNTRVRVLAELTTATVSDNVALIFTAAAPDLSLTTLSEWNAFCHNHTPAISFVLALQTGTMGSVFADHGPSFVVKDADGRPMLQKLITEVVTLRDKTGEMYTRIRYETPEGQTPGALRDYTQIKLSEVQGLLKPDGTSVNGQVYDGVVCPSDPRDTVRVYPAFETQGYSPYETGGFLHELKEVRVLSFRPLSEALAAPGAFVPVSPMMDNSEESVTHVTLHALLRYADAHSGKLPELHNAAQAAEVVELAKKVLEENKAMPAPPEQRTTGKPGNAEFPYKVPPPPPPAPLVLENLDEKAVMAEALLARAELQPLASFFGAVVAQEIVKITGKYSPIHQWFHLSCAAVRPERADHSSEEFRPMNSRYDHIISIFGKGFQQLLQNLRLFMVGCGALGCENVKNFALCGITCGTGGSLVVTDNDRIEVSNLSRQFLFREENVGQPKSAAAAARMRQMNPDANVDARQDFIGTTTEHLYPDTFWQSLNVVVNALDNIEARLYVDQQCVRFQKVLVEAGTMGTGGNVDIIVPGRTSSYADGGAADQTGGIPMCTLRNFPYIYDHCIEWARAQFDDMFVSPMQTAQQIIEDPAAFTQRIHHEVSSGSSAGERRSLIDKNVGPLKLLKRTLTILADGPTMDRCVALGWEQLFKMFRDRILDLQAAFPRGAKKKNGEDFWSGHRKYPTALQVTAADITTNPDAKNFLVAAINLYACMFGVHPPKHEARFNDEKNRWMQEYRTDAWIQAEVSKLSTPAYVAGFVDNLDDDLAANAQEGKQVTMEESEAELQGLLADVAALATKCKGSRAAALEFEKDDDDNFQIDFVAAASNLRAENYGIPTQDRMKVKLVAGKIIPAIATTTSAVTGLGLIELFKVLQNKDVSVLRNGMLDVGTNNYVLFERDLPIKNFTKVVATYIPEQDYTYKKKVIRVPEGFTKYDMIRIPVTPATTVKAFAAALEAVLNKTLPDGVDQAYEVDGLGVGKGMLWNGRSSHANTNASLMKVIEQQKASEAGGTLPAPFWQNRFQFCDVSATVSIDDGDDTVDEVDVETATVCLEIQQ
# [3] = biological target: AMP-activated protein kinase, AMPK (Homo sapiens) (UniProt P54646+O43741+P54619+Q9UGJ0+Q9Y478+Q13131+Q9UGI9); test: AMP-dependent Kinase enzyme assay. An in vitro enzyme assay that detects ADP turnover that is directly proportional to AMPK activity. This uses naive AMPK that is activated during the assay with MK-8722; type: functional; conditions: 30 µM
# [4] = biological target: Sialic acid-binding Ig-like lectin 9 (Homo sapiens) (UniProt Q9Y336); test: Hs-Siglec9 ALPHAscreen SOP 20170721; conditions: 10 µM
# Sialic acid-binding Ig-like lectin 9 (Homo sapiens), sequence (Q9Y336 whole entry): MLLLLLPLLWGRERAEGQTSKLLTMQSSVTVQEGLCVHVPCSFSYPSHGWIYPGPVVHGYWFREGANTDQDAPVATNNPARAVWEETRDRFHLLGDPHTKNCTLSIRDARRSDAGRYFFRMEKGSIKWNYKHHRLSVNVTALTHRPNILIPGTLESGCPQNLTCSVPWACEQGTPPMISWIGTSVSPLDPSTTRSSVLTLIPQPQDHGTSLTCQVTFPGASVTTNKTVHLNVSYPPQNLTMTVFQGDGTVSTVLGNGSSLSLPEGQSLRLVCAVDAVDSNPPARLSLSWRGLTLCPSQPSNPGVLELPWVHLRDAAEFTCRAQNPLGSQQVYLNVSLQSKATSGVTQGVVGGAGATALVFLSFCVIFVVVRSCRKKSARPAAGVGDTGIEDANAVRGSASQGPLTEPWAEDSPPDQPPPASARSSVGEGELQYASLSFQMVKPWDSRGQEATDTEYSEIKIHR
# Trypanosoma cruzi = test: Trypanosoma cruzi phosphomannomutase and mannose-1-phosphate guanylyltransferase assay; type: functional; conditions: 10 µM
# [5] = biological target: T2, Arginase-2, mitochondrial (Homo sapiens) (UniProt P78540); test: in vitro enzyme assay to detect the production of urea directly proportional to the activity of Arginase II; type: functional; conditions: 33.3 µM; further: in the data most compounds retested in dose-response had high values
# T2 sequence (whole entry): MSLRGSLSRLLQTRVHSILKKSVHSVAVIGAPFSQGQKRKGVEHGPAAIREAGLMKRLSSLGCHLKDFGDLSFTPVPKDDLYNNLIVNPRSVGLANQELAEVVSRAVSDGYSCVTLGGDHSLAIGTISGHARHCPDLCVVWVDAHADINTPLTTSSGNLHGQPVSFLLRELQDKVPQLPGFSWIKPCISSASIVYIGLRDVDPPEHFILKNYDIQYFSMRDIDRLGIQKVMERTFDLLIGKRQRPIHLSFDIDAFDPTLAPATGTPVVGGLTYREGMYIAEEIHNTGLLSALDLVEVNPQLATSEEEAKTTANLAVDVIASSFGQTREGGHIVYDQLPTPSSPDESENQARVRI
# [6] = biological target: T3, Proteasome subunit beta (Trypanosoma cruzi) (UniProt O96673); test: Trypanosoma cruzi proteasome chymotrypsin-like activity (TcProtChymo) assay.; further: in the data most compounds retested in dose-response had high values; type: functional; conditions: 9.37 µM
# T3 sequence (whole entry): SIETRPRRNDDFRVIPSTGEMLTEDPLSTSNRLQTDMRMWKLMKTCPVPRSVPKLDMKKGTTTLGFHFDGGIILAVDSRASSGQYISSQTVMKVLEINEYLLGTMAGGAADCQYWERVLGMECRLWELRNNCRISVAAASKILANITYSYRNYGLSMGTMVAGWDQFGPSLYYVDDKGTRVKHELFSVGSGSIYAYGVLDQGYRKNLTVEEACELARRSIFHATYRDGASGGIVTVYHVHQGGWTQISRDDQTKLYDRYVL
# Homo sapiens = species on record: Homo sapiens; test: To identify inhibition of the IFN signalling (Jak-Stat) pathway via expression of an eGFP reporter gene under the control of an IFN-stimulated response element (ISRE) containing MxA promoter.; type: functional; conditions: 30 µM
# [7] = biological target: T4, Tyrosyl-tRNA synthetase, putative (Trypanosoma cruzi (strain CL Brener)) (UniProt Q4DSP6); test: Trypanosoma cruzi tyrosyl tRNA synthetase (TcYRS) _High Tyrosine SOP; type: functional; conditions: 30 µM; further: in the data most compounds retested in dose-response had high values
# T4 sequence (whole entry): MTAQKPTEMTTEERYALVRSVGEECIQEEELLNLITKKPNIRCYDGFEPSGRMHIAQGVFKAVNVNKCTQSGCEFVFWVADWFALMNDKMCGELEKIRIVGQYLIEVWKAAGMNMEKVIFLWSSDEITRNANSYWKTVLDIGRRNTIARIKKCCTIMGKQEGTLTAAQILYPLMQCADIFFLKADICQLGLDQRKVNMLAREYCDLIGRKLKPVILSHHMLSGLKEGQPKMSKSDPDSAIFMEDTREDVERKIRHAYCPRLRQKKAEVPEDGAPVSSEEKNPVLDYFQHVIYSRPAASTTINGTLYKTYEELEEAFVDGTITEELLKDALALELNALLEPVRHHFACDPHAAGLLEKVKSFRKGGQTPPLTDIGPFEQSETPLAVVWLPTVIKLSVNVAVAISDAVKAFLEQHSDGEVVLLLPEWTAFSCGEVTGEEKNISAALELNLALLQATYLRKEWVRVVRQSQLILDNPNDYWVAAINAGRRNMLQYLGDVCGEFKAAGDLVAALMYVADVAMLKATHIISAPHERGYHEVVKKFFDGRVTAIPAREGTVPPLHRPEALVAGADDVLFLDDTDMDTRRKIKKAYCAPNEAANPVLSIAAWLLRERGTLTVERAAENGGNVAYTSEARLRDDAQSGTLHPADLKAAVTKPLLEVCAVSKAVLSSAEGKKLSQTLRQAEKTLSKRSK
# [8] = biological target: T4, Tyrosyl-tRNA synthetase, putative (Trypanosoma cruzi (strain CL Brener)); test: Trypanosoma cruzi tyrosyl tRNA synthetase (TcYRS) SOP; type: functional; conditions: 30 µM
# [9] = biological target: Chromo domain-containing protein 1 (Saccharomyces cerevisiae (strain ATCC 204508 / S288c) (Baker's yeast)) (UniProt P32657); test: ScCHD-1 Enzyme Inhibition Assay; type: functional; conditions: 30 µM; further: in the data most compounds retested in dose-response had high values
# Chromo domain-containing protein 1 (Saccharomyces cerevisiae (strain ATCC 204508 / S288c) (Baker's yeast)), sequence (P32657 whole entry, the tested form may be a part): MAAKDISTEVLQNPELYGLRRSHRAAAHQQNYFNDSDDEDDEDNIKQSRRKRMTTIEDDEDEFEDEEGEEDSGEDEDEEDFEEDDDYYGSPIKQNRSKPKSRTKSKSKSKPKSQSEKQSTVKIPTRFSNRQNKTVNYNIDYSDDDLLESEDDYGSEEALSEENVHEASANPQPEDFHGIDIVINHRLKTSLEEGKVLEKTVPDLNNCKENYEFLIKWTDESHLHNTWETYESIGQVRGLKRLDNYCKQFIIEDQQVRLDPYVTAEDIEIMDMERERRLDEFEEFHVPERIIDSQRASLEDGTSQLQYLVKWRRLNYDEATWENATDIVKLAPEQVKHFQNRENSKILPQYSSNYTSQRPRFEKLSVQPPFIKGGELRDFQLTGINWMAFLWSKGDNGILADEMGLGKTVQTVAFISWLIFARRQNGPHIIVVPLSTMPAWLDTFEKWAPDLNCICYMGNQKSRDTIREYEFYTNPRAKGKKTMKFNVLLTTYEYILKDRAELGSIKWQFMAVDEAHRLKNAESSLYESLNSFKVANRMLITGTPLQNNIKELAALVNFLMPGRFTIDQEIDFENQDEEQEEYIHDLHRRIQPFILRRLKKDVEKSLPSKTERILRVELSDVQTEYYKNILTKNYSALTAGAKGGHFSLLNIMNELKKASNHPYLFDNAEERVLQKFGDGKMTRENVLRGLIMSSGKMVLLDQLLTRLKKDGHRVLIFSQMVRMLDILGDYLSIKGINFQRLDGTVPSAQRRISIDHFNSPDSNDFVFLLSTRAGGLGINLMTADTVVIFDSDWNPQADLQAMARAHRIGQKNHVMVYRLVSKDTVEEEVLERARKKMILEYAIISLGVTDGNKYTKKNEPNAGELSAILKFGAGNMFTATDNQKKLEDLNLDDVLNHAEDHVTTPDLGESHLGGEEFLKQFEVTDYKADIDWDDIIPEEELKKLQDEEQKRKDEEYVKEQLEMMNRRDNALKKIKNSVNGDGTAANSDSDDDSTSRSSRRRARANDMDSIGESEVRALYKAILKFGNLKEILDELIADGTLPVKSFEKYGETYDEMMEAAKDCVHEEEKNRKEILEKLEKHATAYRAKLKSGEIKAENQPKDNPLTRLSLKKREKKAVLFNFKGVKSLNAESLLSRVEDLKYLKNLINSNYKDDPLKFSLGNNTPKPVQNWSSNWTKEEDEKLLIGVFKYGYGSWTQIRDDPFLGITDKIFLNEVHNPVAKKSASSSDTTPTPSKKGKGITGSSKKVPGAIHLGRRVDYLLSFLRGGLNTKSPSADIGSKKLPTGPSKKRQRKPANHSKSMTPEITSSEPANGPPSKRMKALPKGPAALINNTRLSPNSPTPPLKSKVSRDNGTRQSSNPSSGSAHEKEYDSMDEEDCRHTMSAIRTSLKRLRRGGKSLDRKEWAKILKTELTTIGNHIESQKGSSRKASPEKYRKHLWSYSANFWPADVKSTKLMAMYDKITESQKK
Structure (SMILES),Percent Effect [1],Percent Effect [2],Percent Effect [3],Percent Effect [4],Percent Effect (Trypanosoma cruzi),Percent Effect [5],Percent Effect [6],Percent Effect (Homo sapiens),Percent Effect [7],Percent Effect [8],Percent Effect [9]
Cc1ccc(CN2CC(C(=O)Nc3ccccc3)C3(CCOCC3)C2)s1 (stereo not given),-2.15%,8%,-1.41%,0.774%,-0.579%,-44.3%,11.4%,-5.53%,3.12%,25%,-6.22%
Cc1nc(C)c(CC(=O)Nc2nnc(C)s2)c(=O)[nH]1,-0.0632%,-13.2%,-1.32%,2.92%,2.82%,1.15%,7.85%,0.477%,4.41%,21.9%,-10.9%
Cc1nc(C)n(CC2CCCCN2CCS(C)(=O)=O)n1 (stereo not given),-4.31%,-2.7%,0.489%,0.818%,-3.09%,-3.33%,11.7%,8.2%,-2.65%,-4.88%,-3.45%
Cc1cc(C)n(CC2CN(CC(=O)NC3CCCC3)CCO2)n1 (stereo not given),-8.44%,7.79%,2.32%,-3.15%,-8.24%,-0.712%,2.03%,32.3%,1.94%,2.44%,-5.73%
Cn1cc(CCNC(=O)NCc2nnc3n2CCC3)cn1,-2.08%,15.2%,-4.15%,10.9%,-1.6%,2.28%,-0.573%,4.78%,1.48%,16.5%,-6.44%
O=C1CC(c2ccccc2)C2(CCN(CC3CC3)CC2)N1 (stereo not given),-1.75%,10.7%,3.12%,-1.87%,5.02%,-55%,9.23%,0.446%,5.21%,20%,-5.25%
Cc1nccn1C1CCCN(C(=O)c2ccc3c(c2)nnn3C)C1 (stereo not given),-3.52%,10.5%,-2.69%,0.191%,-4.95%,5.75%,9.9%,3.52%,4.43%,6.17%,-4.12%
O=S(=O)(c1ccccc1)N1CCC2(CCCN2CC2CCCC2)C1 (stereo not given),-2.93%,-21.6%,-3%,2.91%,-0.489%,4.78%,13.3%,-13.9%,6.49%,5.13%,11%
O=C(NCCCOCC1CCCO1)c1cccnc1N1CCCC1 (stereo not given),-2.67%,5.41%,4.06%,-10.2%,-2.93%,0.833%,14.3%,-4.98%,9.9%,-3.66%,6.21%
O=C(c1ncccn1)N1C[C@H]2CCC[C@@]2(COCc2ccncc2)C1,-1.29%,23.4%,-4.05%,-10.3%,4.63%,4.52%,13.9%,11.8%,3.17%,14.1%,-11.1%
CN1C(=O)C[C@@H]2[C@@H]1CCN2S(=O)(=O)Cc1ccccc1,2.57%,2.74%,4.04%,13.8%,-0.595%,2%,2.83%,1.27%,3.12%,3.7%,6.94%
Cc1nnc([C@@H]2CC[C@@H]3[C@@H](CCN3S(=O)(=O)c3cccnc3)O2)o1,-6.5%,10.8%,7.11%,-2.36%,-1.07%,6.05%,15.7%,-6.25%,15.1%,12.8%,-1.2%
CCCc1nc(CN2CCOC(Cn3cncn3)C2)no1 (stereo not given),-1.95%,11.4%,-5.09%,-4.75%,-1.74%,3.23%,12.3%,18.7%,3.12%,10.1%,-24.9%
CCn1c(=O)nc2n1C(=O)N(c1cccc(Cl)c1)C2,-5.8%,6.67%,-1.98%,-4.32%,-0.786%,2.29%,13.7%,-10.2%,8.47%,15.4%,-7.77%
CCCn1nc2c(cc1=O)CN(CCS(C)(=O)=O)CC2,-6.22%,-5.41%,-30.8%,22.6%,2.17%,-6.01%,7.75%,7.82%,8.37%,16.1%,-11.1%
COCCNC(=O)[C@@H]1CC[C@@H]2[C@@H](CCN2Cc2cnn(C)c2)O1,-1.36%,13.3%,-7.81%,2.22%,-0.386%,-43.5%,9.74%,2.61%,3.12%,10%,-7.85%
COCC(=O)N1CCO[C@H]2[C@H](OC)CC[C@@H]21,-6.12%,5.41%,1.82%,-0.654%,-4.79%,4.78%,21.8%,9.88%,1.08%,5.13%,1.01%
CN(C)C(=O)CC1CC2(CCN(C(=O)N(C)C)CC2)Oc2ccccc21 (stereo not given),-2.94%,8.11%,-0.534%,-1.19%,-4.79%,2.73%,9.53%,4.7%,1.07%,6.17%,-4.24%
COc1ccc2c(c1)C1(CCN(Cc3ccoc3)CC1)N(C)CC2,-1.9%,5.2%,2.57%,3.45%,-0.0986%,-7.1%,20%,-0.746%,-1.06%,8.97%,-9.11%
CC(=O)Nc1cccc(C(=O)Nc2cnc3n2CCCC3)c1,-3.85%,4.17%,-0.344%,0.164%,-1.46%,3.53%,6.14%,17.5%,4.21%,5.13%,-3.23%
